# B1: unnamed (peptide)
# chain: FYNRTAFQLPGDARV
# Target: AgAbp1
# Assay: SPOT peptide array binding signal intensity (averaged, normalized) (arbitrary units (background-subtracted, floor 0; scale differs between SH3 domains)); higher = stronger binding of the SH3 domain to the peptide
# Method in brief: (§1)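 Spot intensities were captured after detection with anti-GST antibody, an HRP-linked anti-mouse secondary and luminol, and quantified with Genespotter. The probes were GST-fused SH3 domains from four yeast species, produced in E. coli BL21(DE3), purified on glutathione Sepharose and incubated at 10 μg/ml overnight at 4°C on cellulose-bound synthetic 15-mer peptides with cysteines replaced by serines. Binding signal is the normalized, background-subtracted spot intensity averaged over replicates, and its arbitrary units differ between domains.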
row,Binder,SPOT peptide array binding signal intensity
1,B1,1.5

# Target: AgBbc1
# Assay: as above
# Method in brief: as §1
row,Binder,SPOT peptide array binding signal intensity
1,B1,0.5

# Target: AgBem1-D1
# Assay: as above
# Method in brief: as §1
row,Binder,SPOT peptide array binding signal intensity
1,B1,≤ 0

# Target: AgBzz1-D1
# Assay: as above
# Method in brief: as §1
row,Binder,SPOT peptide array binding signal intensity
1,B1,39.5

# Target: AgBzz1-D2
# Assay: as above
# Method in brief: as §1
row,Binder,SPOT peptide array binding signal intensity
1,B1,39

# Target: AgCyk3
# Assay: as above
# Method in brief: as §1
row,Binder,SPOT peptide array binding signal intensity
1,B1,2

# Target: AgFus1
# Assay: as above
# Method in brief: as §1
row,Binder,SPOT peptide array binding signal intensity
1,B1,12

# Target: AgHof1
# Assay: as above
# Method in brief: as §1
row,Binder,SPOT peptide array binding signal intensity
1,B1,12.2

# Target: AgHse1
# Assay: as above
# Method in brief: as §1
row,Binder,SPOT peptide array binding signal intensity
1,B1,18

# Target: AgLsb1
# Assay: as above
# Method in brief: as §1
row,Binder,SPOT peptide array binding signal intensity
1,B1,1140

# Target: AgLsb4
# Assay: as above
# Method in brief: as §1
row,Binder,SPOT peptide array binding signal intensity
1,B1,≤ 0

# Target: AgMyo5
# Assay: as above
# Method in brief: as §1
row,Binder,SPOT peptide array binding signal intensity
1,B1,9.5

# Target: AgNbp2
# Assay: as above
# Method in brief: as §1
row,Binder,SPOT peptide array binding signal intensity
1,B1,≤ 0

# Target: AgRvs167
# Assay: as above
# Method in brief: as §1
row,Binder,SPOT peptide array binding signal intensity
1,B1,1.83

# Target: AgSho1
# Assay: as above
# Method in brief: as §1
row,Binder,SPOT peptide array binding signal intensity
1,B1,≤ 0

# Target: AgSla1-D1-D2
# Assay: as above
# Method in brief: as §1
row,Binder,SPOT peptide array binding signal intensity
1,B1,1

# Target: AgSla1-D3
# Assay: as above
# Method in brief: as §1
row,Binder,SPOT peptide array binding signal intensity
1,B1,1

# Target: CaAbp1-D1
# Assay: as above
# Method in brief: as §1
row,Binder,SPOT peptide array binding signal intensity
1,B1,7

# Target: CaAbp1-D2
# Assay: as above
# Method in brief: as §1
row,Binder,SPOT peptide array binding signal intensity
1,B1,≤ 0

# Target: CaBbc1
# Assay: as above
# Method in brief: as §1
row,Binder,SPOT peptide array binding signal intensity
1,B1,3

# Target: CaBem1-D1
# Assay: as above
# Method in brief: as §1
row,Binder,SPOT peptide array binding signal intensity
1,B1,16

# Target: CaBzz1-D1
# Assay: as above
# Method in brief: as §1
row,Binder,SPOT peptide array binding signal intensity
1,B1,37.5

# Target: CaBzz1-D2
# Assay: as above
# Method in brief: as §1
row,Binder,SPOT peptide array binding signal intensity
1,B1,30.5

# Target: CaCyk3
# Assay: as above
# Method in brief: as §1
row,Binder,SPOT peptide array binding signal intensity
1,B1,5

# Target: CaFus1
# Assay: as above
# Method in brief: as §1
row,Binder,SPOT peptide array binding signal intensity
1,B1,21.5

# Target: CaHof1
# Assay: as above
# Method in brief: as §1
row,Binder,SPOT peptide array binding signal intensity
1,B1,0.5

# Target: CaHse1
# Assay: as above
# Method in brief: as §1
row,Binder,SPOT peptide array binding signal intensity
1,B1,2

# Target: CaLsb1
# Assay: as above
# Method in brief: as §1
row,Binder,SPOT peptide array binding signal intensity
1,B1,410

# Target: CaLsb4
# Assay: as above
# Method in brief: as §1
row,Binder,SPOT peptide array binding signal intensity
1,B1,≤ 0

# Target: CaMyo5
# Assay: as above
# Method in brief: as §1
row,Binder,SPOT peptide array binding signal intensity
1,B1,13.5

# Target: CaNbp2
# Assay: as above
# Method in brief: as §1
row,Binder,SPOT peptide array binding signal intensity
1,B1,22

# Target: CaRvs167
# Assay: as above
# Method in brief: as §1
row,Binder,SPOT peptide array binding signal intensity
1,B1,≤ 0

# Target: CaRvs167-3
# Assay: as above
# Method in brief: as §1
row,Binder,SPOT peptide array binding signal intensity
1,B1,3.5

# Target: CaSho1
# Assay: as above
# Method in brief: as §1
row,Binder,SPOT peptide array binding signal intensity
1,B1,11.5

# Target: CaSla1-D1-D2
# Assay: as above
# Method in brief: as §1
row,Binder,SPOT peptide array binding signal intensity
1,B1,≤ 0

# Target: CaSla1-D3
# Assay: as above
# Method in brief: as §1
row,Binder,SPOT peptide array binding signal intensity
1,B1,≤ 0

# Target: ScAbp1
# Assay: as above
# Method in brief: as §1
row,Binder,SPOT peptide array binding signal intensity
1,B1,2.5

# Target: ScBbc1
# Assay: as above
# Method in brief: as §1
row,Binder,SPOT peptide array binding signal intensity
1,B1,3.5

# Target: ScBem1-D1
# Assay: as above
# Method in brief: as §1
row,Binder,SPOT peptide array binding signal intensity
1,B1,0.5

# Target: ScBzz1-D1
# Assay: as above
# Method in brief: as §1
row,Binder,SPOT peptide array binding signal intensity
1,B1,22

# Target: ScBzz1-D2
# Assay: as above
# Method in brief: as §1
row,Binder,SPOT peptide array binding signal intensity
1,B1,36

# Target: ScCyk3
# Assay: as above
# Method in brief: as §1
row,Binder,SPOT peptide array binding signal intensity
1,B1,20

# Target: ScFus1
# Assay: as above
# Method in brief: as §1
row,Binder,SPOT peptide array binding signal intensity
1,B1,≤ 0

# Target: ScHof1
# Assay: as above
# Method in brief: as §1
row,Binder,SPOT peptide array binding signal intensity
1,B1,≤ 0

# Target: ScHse1
# Assay: as above
# Method in brief: as §1
row,Binder,SPOT peptide array binding signal intensity
1,B1,61.5

# Target: ScLsb1
# Assay: as above
# Method in brief: as §1
row,Binder,SPOT peptide array binding signal intensity
1,B1,554

# Target: ScLsb2
# Assay: as above
# Method in brief: as §1
row,Binder,SPOT peptide array binding signal intensity
1,B1,843

# Target: ScLsb3
# Assay: as above
# Method in brief: as §1
row,Binder,SPOT peptide array binding signal intensity
1,B1,≤ 0

# Target: ScLsb4
# Assay: as above
# Method in brief: as §1
row,Binder,SPOT peptide array binding signal intensity
1,B1,≤ 0

# Target: ScMyo3
# Assay: as above
# Method in brief: as §1
row,Binder,SPOT peptide array binding signal intensity
1,B1,40

# Target: ScMyo5
# Assay: as above
# Method in brief: as §1
row,Binder,SPOT peptide array binding signal intensity
1,B1,12.5

# Target: ScNbp2
# Assay: as above
# Method in brief: as §1
row,Binder,SPOT peptide array binding signal intensity
1,B1,≤ 0

# Target: ScPex13
# Assay: as above
# Method in brief: as §1
row,Binder,SPOT peptide array binding signal intensity
1,B1,≤ 0

# Target: ScRvs167
# Assay: as above
# Method in brief: as §1
row,Binder,SPOT peptide array binding signal intensity
1,B1,≤ 0

# Target: ScSho1
# Assay: as above
# Method in brief: as §1
row,Binder,SPOT peptide array binding signal intensity
1,B1,1

# Target: ScSla1-D1-D2
# Assay: as above
# Method in brief: as §1
row,Binder,SPOT peptide array binding signal intensity
1,B1,≤ 0

# Target: ScSla1-D3
# Assay: as above
# Method in brief: as §1
row,Binder,SPOT peptide array binding signal intensity
1,B1,1

# Target: SpAbp1-D1
# Assay: as above
# Method in brief: as §1
row,Binder,SPOT peptide array binding signal intensity
1,B1,≤ 0

# Target: SpBbc1
# Assay: as above
# Method in brief: as §1
row,Binder,SPOT peptide array binding signal intensity
1,B1,0.5

# Target: SpBzz1-D1
# Assay: as above
# Method in brief: as §1
row,Binder,SPOT peptide array binding signal intensity
1,B1,86

# Target: SpBzz1-D2
# Assay: as above
# Method in brief: as §1
row,Binder,SPOT peptide array binding signal intensity
1,B1,≤ 0

# Target: SpCyk3
# Assay: as above
# Method in brief: as §1
row,Binder,SPOT peptide array binding signal intensity
1,B1,2

# Target: SpHof1
# Assay: as above
# Method in brief: as §1
row,Binder,SPOT peptide array binding signal intensity
1,B1,4

# Target: SpHof1-2
# Assay: as above
# Method in brief: as §1
row,Binder,SPOT peptide array binding signal intensity
1,B1,1.5

# Target: SpHof1-3
# Assay: as above
# Method in brief: as §1
row,Binder,SPOT peptide array binding signal intensity
1,B1,22.5

# Target: SpHse1
# Assay: as above
# Method in brief: as §1
row,Binder,SPOT peptide array binding signal intensity
1,B1,21.5

# Target: SpLsb1
# Assay: as above
# Method in brief: as §1
row,Binder,SPOT peptide array binding signal intensity
1,B1,216

# Target: SpLsb4
# Assay: as above
# Method in brief: as §1
row,Binder,SPOT peptide array binding signal intensity
1,B1,≤ 0

# Target: SpMyo1
# Assay: as above
# Method in brief: as §1
row,Binder,SPOT peptide array binding signal intensity
1,B1,17.5

# Target: SpNbp2
# Assay: as above
# Method in brief: as §1
row,Binder,SPOT peptide array binding signal intensity
1,B1,2.5

# Target: SpPex13
# Assay: as above
# Method in brief: as §1
row,Binder,SPOT peptide array binding signal intensity
1,B1,2

# Target: SpRvs167
# Assay: as above
# Method in brief: as §1
row,Binder,SPOT peptide array binding signal intensity
1,B1,≤ 0

# Target: SpSla1-D1-D2
# Assay: as above
# Method in brief: as §1
row,Binder,SPOT peptide array binding signal intensity
1,B1,≤ 0

# Target: SpSla1-D3
# Assay: as above
# Method in brief: as §1
row,Binder,SPOT peptide array binding signal intensity
1,B1,0.5
